# Test results as given in publication PMC7862700, “An all-to-all approach to the identification of sequence-specific readers for epigenetic DNA modifications on cytosine”.
# Key:
# Assay in all cases: DAPPL (digital affinity profiling via proximity ligation, sequencing); 10 mM Tris-HCl pH 7.5, 50 mM NaCl, 1 mM DTT, 4% glycerol, room temperature, 30 min; GST-TFs on glutathione beads, 16-mer random dsDNA library, 0.1% formaldehyde crosslink after washing; high values mean tight binding
# FEV = molecular target: T1, FEV (Homo sapiens, UniProt Q99581 1-238); conditions: protein: recombinant; tags: N-terminal GST; dsDNA, one strand shown
# T1 sequence: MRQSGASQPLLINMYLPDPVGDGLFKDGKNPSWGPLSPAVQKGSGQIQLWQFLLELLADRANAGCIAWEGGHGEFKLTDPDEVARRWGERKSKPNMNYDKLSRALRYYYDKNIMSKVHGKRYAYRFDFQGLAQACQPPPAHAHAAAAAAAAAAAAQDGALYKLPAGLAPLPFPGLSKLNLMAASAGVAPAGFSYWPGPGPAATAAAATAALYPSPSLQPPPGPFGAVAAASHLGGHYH
# Outline: (§1)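 Yeast served to express human transcription factors as GST fusions, which were then captured on glutathione beads and labelled with DNA barcodes. Pooled with a tag-only sample, they were incubated with 200 nmole of a 16-mer random double-stranded DNA library for 30 min at room temperature in Tris/NaCl/DTT/glycerol buffer, washed, crosslinked with 0.1% formaldehyde, ligated by proximity, amplified by PCR and sequenced. Dividing each hexamer's read frequency for a factor by its frequency for the tag-only sample gives the binding signal.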
# ETV5 = ETV5 (Homo sapiens, UniProt P41161 1-510); conditions: protein: recombinant; tags: N-terminal GST; dsDNA, one strand shown
# Sequence of ETV5 (P41161 whole entry): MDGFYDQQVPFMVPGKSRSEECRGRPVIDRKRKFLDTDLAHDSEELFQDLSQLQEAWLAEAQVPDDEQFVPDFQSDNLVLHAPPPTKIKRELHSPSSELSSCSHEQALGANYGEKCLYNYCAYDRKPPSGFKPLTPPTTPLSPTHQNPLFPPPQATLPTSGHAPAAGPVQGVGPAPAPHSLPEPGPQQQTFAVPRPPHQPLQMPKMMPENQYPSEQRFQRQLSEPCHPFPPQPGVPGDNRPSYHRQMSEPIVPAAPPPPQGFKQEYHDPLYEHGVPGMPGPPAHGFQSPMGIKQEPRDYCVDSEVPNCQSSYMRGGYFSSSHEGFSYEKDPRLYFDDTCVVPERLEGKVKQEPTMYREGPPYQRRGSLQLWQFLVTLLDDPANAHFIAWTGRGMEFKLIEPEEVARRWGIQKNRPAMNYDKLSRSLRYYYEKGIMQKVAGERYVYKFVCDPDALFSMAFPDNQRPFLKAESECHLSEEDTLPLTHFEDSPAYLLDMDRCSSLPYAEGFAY
# Outline: as §1
# HSF1 = HSF1 (Homo sapiens, UniProt Q00613 1-529); conditions: protein: recombinant; tags: N-terminal GST; chain copies: 3; dsDNA, one strand shown
# Sequence of HSF1 (Q00613 whole entry): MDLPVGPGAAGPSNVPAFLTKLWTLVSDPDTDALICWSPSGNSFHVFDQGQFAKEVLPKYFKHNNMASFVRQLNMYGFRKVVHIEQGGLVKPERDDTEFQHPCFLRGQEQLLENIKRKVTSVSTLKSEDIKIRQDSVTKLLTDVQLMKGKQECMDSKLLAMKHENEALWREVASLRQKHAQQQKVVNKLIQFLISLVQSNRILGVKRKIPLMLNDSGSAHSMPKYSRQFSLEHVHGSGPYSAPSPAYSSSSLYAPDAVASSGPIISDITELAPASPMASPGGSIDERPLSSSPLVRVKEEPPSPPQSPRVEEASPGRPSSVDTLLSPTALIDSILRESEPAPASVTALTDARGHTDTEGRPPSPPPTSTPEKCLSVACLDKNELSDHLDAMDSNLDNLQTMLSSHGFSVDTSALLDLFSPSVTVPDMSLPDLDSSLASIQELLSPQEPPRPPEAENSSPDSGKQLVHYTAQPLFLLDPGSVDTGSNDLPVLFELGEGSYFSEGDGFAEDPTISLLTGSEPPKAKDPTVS
# Outline: as §1
# SPIC = molecular target: T2, SPIC (Homo sapiens, UniProt Q8N5J4 1-248); conditions: protein: recombinant; tags: N-terminal GST; dsDNA, one strand shown
# T2 sequence: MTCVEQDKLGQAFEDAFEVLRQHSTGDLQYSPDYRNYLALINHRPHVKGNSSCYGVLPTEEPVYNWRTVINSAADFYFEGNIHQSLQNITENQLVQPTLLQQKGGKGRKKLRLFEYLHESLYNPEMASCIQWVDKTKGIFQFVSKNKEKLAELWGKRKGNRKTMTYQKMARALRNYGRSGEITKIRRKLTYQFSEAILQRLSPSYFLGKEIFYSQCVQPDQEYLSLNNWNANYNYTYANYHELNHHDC
# Outline: as §1
# ELF4 = ELF4 (Homo sapiens, UniProt Q99607 1-663); conditions: protein: recombinant; tags: N-terminal GST; dsDNA, one strand shown
# Sequence of ELF4 (Q99607 whole entry): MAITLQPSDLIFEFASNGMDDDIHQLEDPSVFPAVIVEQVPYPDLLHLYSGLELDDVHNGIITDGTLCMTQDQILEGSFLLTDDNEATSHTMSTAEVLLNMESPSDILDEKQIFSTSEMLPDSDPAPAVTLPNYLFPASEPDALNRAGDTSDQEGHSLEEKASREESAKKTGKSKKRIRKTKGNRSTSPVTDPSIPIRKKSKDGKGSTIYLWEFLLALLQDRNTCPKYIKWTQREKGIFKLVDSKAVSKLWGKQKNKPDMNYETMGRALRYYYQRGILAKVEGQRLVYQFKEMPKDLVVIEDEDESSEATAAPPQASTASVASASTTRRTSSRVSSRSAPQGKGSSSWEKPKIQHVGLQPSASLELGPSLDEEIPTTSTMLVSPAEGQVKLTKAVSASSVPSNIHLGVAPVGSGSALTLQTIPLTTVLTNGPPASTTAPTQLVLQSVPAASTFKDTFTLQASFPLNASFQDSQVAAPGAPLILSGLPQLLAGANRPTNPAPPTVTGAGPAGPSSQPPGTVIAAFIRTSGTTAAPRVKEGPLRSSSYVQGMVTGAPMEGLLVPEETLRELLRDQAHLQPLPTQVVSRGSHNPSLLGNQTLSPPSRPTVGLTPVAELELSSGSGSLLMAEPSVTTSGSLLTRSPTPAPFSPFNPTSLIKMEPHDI
# Outline: as §1
# ELK4 = molecular target: T3, ELK4 (Homo sapiens, UniProt P28324-2 1-405); conditions: protein: recombinant; tags: N-terminal GST; dsDNA, one strand shown
# T3 sequence: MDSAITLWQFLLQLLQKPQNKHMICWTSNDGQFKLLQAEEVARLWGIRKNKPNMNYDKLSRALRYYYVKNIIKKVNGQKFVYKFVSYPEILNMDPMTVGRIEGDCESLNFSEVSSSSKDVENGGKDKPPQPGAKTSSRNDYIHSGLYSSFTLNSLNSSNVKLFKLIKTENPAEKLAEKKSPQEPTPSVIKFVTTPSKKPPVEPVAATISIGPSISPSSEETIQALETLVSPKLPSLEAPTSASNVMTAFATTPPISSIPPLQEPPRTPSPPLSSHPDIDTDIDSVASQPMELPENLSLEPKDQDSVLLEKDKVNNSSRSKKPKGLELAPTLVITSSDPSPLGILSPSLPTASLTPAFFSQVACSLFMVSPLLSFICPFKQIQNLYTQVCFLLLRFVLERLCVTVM
# Outline: as §1
# ETV2 = molecular target: T4, ETV2 (Homo sapiens, UniProt O00321 1-342); conditions: protein: recombinant; tags: N-terminal GST; dsDNA, one strand shown
# T4 sequence: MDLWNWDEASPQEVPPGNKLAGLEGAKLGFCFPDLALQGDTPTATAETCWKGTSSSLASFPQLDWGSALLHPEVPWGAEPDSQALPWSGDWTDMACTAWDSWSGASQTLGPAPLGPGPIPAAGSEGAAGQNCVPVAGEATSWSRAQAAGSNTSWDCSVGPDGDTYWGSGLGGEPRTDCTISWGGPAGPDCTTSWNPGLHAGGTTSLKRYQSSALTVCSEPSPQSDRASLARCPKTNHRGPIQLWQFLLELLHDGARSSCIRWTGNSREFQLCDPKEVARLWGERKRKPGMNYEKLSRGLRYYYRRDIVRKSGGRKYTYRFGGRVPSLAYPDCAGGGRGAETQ
# Outline: as §1
# ELF3 = molecular target: T5, ELF3 (Homo sapiens, UniProt P78545 1-371); conditions: protein: recombinant; tags: N-terminal GST; dsDNA, one strand shown
# T5 sequence: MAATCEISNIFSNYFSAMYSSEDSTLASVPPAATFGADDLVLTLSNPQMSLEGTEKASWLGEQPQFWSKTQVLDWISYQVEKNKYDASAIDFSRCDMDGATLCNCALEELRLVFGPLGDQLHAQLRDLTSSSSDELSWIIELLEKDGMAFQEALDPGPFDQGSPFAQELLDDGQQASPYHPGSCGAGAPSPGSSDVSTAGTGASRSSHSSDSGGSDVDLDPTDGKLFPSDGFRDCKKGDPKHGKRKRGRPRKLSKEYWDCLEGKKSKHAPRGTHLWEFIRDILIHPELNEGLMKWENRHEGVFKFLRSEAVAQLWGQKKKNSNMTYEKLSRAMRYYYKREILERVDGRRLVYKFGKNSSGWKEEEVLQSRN
# Outline: as §1
# CRX = CRX (Homo sapiens, UniProt O43186 1-299); conditions: protein: recombinant; tags: N-terminal GST; dsDNA, one strand shown
# Sequence of CRX (O43186 whole entry): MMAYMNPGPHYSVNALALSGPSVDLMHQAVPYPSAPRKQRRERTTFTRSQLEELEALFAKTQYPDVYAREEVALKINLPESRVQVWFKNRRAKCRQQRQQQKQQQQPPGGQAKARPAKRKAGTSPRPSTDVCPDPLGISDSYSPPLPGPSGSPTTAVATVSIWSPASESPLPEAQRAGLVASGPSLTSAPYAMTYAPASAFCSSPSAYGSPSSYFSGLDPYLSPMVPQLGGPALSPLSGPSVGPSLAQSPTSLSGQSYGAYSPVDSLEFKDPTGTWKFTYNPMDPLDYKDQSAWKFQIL
# Outline: as §1
# ETV1 = ETV1 (Homo sapiens, UniProt P50549 1-477); conditions: protein: recombinant; tags: N-terminal GST; dsDNA, one strand shown
# Sequence of ETV1 (P50549 whole entry): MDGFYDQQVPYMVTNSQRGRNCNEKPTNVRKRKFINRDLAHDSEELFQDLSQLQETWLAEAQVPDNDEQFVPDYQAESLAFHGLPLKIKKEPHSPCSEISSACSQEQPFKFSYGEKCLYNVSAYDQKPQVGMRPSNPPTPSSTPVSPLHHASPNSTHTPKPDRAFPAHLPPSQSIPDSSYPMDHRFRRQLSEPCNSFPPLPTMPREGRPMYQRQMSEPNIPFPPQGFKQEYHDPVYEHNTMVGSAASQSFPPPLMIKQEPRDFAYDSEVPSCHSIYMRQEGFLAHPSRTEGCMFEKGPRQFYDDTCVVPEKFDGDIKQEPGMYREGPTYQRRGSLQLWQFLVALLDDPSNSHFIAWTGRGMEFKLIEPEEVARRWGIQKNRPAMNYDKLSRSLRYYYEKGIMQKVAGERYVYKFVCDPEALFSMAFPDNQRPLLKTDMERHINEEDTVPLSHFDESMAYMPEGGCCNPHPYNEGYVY
# Outline: as §1
# ERF = molecular target: T6, ERF (Homo sapiens, UniProt P50548 1-548); conditions: protein: recombinant; tags: N-terminal GST; dsDNA, one strand shown
# T6 sequence: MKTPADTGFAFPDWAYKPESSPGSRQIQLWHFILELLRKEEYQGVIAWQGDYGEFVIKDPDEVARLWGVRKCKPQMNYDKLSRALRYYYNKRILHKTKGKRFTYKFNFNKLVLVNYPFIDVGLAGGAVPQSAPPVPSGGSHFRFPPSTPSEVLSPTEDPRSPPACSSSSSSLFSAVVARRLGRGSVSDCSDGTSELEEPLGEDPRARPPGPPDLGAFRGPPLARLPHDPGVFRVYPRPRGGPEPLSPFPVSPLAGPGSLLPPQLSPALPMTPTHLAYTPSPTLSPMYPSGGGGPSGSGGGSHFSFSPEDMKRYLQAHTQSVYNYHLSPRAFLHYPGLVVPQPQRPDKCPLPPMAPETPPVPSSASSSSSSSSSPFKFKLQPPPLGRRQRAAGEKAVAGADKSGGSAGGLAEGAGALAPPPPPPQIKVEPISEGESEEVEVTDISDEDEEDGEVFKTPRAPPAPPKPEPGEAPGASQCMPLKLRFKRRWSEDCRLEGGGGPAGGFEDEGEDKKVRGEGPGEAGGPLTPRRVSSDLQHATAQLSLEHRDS
# Outline: as §1
# ETV3L = molecular target: T7, ETV3L (Homo sapiens, UniProt Q6ZN32 1-361); conditions: protein: recombinant; tags: N-terminal GST; dsDNA, one strand shown
# T7 sequence: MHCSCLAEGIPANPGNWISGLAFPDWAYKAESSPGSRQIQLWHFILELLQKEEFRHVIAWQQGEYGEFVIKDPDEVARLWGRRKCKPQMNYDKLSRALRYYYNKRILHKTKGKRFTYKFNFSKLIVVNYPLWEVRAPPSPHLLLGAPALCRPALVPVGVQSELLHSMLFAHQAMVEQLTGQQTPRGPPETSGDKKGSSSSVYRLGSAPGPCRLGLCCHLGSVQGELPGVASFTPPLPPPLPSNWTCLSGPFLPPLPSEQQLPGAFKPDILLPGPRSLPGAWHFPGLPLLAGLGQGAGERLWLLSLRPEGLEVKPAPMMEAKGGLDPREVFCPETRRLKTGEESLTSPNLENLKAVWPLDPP
# Outline: as §1
# ETS2 = molecular target: T8, ETS2 (Homo sapiens, UniProt P15036 1-469); conditions: protein: recombinant; tags: N-terminal GST; dsDNA, one strand shown
# T8 sequence: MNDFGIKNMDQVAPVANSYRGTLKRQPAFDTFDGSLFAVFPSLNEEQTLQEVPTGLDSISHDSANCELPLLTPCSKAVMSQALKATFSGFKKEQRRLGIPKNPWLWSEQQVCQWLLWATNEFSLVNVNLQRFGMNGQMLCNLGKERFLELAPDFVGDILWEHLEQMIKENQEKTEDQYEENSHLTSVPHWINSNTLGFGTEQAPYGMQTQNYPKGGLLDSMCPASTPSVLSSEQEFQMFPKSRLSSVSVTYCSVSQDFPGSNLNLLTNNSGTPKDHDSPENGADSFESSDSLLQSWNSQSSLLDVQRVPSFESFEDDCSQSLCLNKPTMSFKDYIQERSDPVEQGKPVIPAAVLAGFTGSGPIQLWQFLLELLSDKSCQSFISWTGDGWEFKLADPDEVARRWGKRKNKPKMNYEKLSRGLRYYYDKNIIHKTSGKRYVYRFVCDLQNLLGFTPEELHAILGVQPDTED
# Outline: as §1
# SPDEF = molecular target: T9, SPDEF (Homo sapiens, UniProt O95238 1-335); conditions: protein: recombinant; tags: N-terminal GST; dsDNA, one strand shown
# T9 sequence: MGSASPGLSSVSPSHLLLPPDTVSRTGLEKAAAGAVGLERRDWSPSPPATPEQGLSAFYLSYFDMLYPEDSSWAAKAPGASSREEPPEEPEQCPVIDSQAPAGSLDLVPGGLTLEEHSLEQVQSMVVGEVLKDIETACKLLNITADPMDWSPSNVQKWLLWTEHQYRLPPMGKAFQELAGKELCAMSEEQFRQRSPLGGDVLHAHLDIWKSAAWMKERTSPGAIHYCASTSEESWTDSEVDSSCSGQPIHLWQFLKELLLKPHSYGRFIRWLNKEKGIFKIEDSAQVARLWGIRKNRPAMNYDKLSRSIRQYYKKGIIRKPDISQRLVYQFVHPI
# Outline: as §1
# ETV7 = molecular target: T10, ETV7 (Homo sapiens, UniProt Q9Y603 1-341); conditions: protein: recombinant; tags: N-terminal GST; dsDNA, one strand shown
# T10 sequence: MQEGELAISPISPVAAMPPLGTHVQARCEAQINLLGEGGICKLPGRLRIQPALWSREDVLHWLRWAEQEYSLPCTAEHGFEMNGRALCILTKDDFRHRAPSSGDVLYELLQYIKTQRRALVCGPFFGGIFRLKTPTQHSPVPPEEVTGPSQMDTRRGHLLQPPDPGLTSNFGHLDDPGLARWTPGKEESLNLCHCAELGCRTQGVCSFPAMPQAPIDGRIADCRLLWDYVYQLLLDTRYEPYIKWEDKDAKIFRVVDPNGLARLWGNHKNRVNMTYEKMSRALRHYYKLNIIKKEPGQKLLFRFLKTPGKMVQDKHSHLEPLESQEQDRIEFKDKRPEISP
# Outline: as §1
# ELF5 = molecular target: T11, ELF5 (Homo sapiens, UniProt Q9UKW6-2 1-255); conditions: protein: recombinant; tags: N-terminal GST; dsDNA, one strand shown
# T11 sequence: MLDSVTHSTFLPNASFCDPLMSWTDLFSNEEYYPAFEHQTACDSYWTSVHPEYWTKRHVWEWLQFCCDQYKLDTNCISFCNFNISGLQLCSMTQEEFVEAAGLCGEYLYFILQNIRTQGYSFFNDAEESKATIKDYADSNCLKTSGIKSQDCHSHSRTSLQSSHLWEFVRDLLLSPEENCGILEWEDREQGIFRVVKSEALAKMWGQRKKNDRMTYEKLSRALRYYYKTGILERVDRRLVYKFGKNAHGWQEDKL
# Outline: as §1
# ETV3 = molecular target: T12, ETV3 (Homo sapiens, UniProt P41162-2 1-143); conditions: protein: recombinant; tags: N-terminal GST; dsDNA, one strand shown
# T12 sequence: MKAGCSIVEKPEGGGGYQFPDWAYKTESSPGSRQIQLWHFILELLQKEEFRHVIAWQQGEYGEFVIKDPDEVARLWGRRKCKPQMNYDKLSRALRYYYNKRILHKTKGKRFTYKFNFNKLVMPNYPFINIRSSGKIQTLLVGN
# Outline: as §1
# ETV6 = ETV6 (Homo sapiens, UniProt P41212 1-452); conditions: protein: recombinant; tags: N-terminal GST; dsDNA, one strand shown
# Sequence of ETV6 (P41212 whole entry): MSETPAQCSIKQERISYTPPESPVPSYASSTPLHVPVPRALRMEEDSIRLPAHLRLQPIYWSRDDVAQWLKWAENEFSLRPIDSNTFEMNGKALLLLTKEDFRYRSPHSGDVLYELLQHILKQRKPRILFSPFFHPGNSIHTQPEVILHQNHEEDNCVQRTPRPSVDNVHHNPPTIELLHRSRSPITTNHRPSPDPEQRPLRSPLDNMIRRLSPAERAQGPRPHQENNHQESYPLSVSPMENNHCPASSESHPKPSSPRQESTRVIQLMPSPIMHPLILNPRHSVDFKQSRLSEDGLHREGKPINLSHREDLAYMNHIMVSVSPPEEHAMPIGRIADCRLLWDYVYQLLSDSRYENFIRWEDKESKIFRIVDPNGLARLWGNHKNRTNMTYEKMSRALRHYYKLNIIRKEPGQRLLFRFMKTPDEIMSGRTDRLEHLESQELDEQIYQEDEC
# Outline: as §1
sequence,measurement,setting,value
ATCTTT,binding signal,FEV,"1.19 fold enrichment (6-mer frequency, TF over GST control)"
same,binding signal,ETV5,"1.16 fold enrichment (6-mer frequency, TF over GST control)"
same,binding signal,HSF1,"1.58 fold enrichment (6-mer frequency, TF over GST control)"
same,binding signal,SPIC,"1.35 fold enrichment (6-mer frequency, TF over GST control)"
same,binding signal,ELF4,"1.22 fold enrichment (6-mer frequency, TF over GST control)"
same,binding signal,ELK4,"1.29 fold enrichment (6-mer frequency, TF over GST control)"
same,binding signal,ETV2,"1.15 fold enrichment (6-mer frequency, TF over GST control)"
same,binding signal,ELF3,"1.17 fold enrichment (6-mer frequency, TF over GST control)"
same,binding signal,CRX,"1.76 fold enrichment (6-mer frequency, TF over GST control)"
same,binding signal,ETV1,"1.24 fold enrichment (6-mer frequency, TF over GST control)"
same,binding signal,ERF,"1.22 fold enrichment (6-mer frequency, TF over GST control)"
same,binding signal,ETV3L,"1.34 fold enrichment (6-mer frequency, TF over GST control)"
same,binding signal,ETS2,"1.18 fold enrichment (6-mer frequency, TF over GST control)"
same,binding signal,SPDEF,"1.17 fold enrichment (6-mer frequency, TF over GST control)"
same,binding signal,ETV7,"1.13 fold enrichment (6-mer frequency, TF over GST control)"
same,binding signal,ELF5,"1.21 fold enrichment (6-mer frequency, TF over GST control)"
same,binding signal,ETV3,"1.21 fold enrichment (6-mer frequency, TF over GST control)"
same,binding signal,ETV6,"1.2 fold enrichment (6-mer frequency, TF over GST control)"
